We go through 18 molecules from ChEMBL document CHEMBL3988442, “University of Dundee, Small-Polar-MMV Screening Library” (2021).

In this assay the target is AMP-activated protein kinase, AMPK (Homo sapiens) (UniProt P54646+O43741+P54619+Q9UGJ0+Q9Y478+Q13131+Q9UGI9). Briefly: AMP-dependent Kinase enzyme assay. An in vitro enzyme assay that detects ADP turnover that is directly proportional to AMPK activity. This uses naive AMPK that is activated during the assay with MK-8722. The class given is functional. The following applies: 30 µM. Further details: scale not given: direction of the effect not stated beside the values.
Take `CCc1nnc2n1CCN(c1nc(C)cc(N(C)C)n1)C2`: the Percent Effect is -7.79%.
As for `C[C@@H]1CN(C(=O)C2(Cn3cccn3)CC2)CC[C@@]1(O)C1CC1`, the Percent Effect was -6.74%.
Next, `CN(C)S(=O)(=O)NCC1CCN(Cc2ccccc2F)CC1`: -2.6%; `CC(C)N(C)S(=O)(=O)c1ccc2c(c1)CCN(C(=O)c1cscn1)C2`: -3.43%.
Turning to `O=C(Cn1cc(Cl)cn1)N1CCNC1=O`, the Percent Effect was -8.6%.
Consider `O=C(c1ccccc1)C1CCN(C(=O)CC2COCCN2)CC1` (stereo not drawn), for which the Percent Effect was determined as 1.36%.
The result for `Cc1ccccc1OCCn1cnc2oc(C)c(C(=O)O)c2c1=O` reads 14.5%.
The result for `N#CC1(NC(=O)CN2CCc3c(ncn3C3CC3)C2)CCCC1` reads -7.46%.
On to `CN1CC=C(CCN(C)C(=O)CCc2ccccc2)CC1`, for which the Percent Effect was -0.771%.
Next, `CSCCC(NC(=O)c1ccccc1)C(=O)N(C)Cc1ccsc1` (stereo not drawn): -4.15%; `CCn1nc(C)cc1C(=O)OCC1CC(=O)N(Cc2ccccc2)C1` (stereo not drawn): 38.6%.
For the molecule `O=C(CCOc1ccc(Cl)cc1)NCCCn1cccn1`, the Percent Effect is -3.71%.
As for `COCC[C@]1(O)CCN(Cc2ccccn2)C[C@H]1C`, the Percent Effect was 5.38%.
For the molecule `CN(Cc1ccccc1F)Cc1cc2c(cc1Br)OCCO2`, the Percent Effect was -3.17%.
As for `OCCOCCNCC1(c2ccc(F)cc2)CCOC1` (stereo not drawn), the Percent Effect is -5.55%.
The result for `Cc1nnc(CN(Cc2ccco2)Cc2cccc3c2OCO3)n1C` reads -4.86%; that for `CCN(CC(=O)N(C)C)C(=O)c1ccc(-c2nc(C)cs2)cc1`, 8.68%.
The result for `COCCN1CCC(NC(=O)C/C=C/c2ccc(C(C)C)cc2)CC1` reads -8.07%.
